# HT1080 IDH1KD tx – qHTS for induction of synthetic lethality in tumor cells producing 2HG: qHTS for the HT-1080-IDH1KD cell line | HT-1080 IDH1 knockdown viability, ATP luminescence, 48 h | 360,000 compounds, 2% hits | Potency, µM (top dose mostly 46.1 µM), inactives show at the top dose activity, negative = toxicity, actives largely listed as cytotoxic;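 also: potency is read from the fitted curve at half-maximal effect; 0% = DMSO wells and -100% = cell-free medium wells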
#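 Knockdown cells (IDH1KD HT-1080) received compounds 2 h after plating at 750 cells/well and were kept 48 h at 37 °C in 5% FBS RPMI. A CellTiter-Glo luminescence read gave % activity for curve fitting.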
# uPA generation – qHTS for Inhibitors of Cell Surface uPA Generation; cell surface uPA generation assay, qHTS; Potency, µM (doses to about 38.3 µM), for the others: at the top dose activity change, negative = inhibition, usual class: inhibitors; 330,000 compounds, 0.31% hits; active = well fitted inhibition curve with a large enough effect; inconclusive = small, poorly fitted or top-dose-only effect; inactive = no such curve, though single readings can be large or run the other way; tested in mouse RAW 264.7 cells; also: potency is read from the fitted curve at half-maximal effect; nearly all actives have a fitted effect of over 55% in size
# IL-1B inflam inh – qHTS for Inhibitors of Inflammasome Signaling: IL-1-beta AlphaLISA Primary Screen; AID 743279, 2014; THP-1 LPS/ATP IL-1B secretion, AlphaLISA, 16 h; stronger effect = lower value; 360,000 compounds, 4.7% hits; activity change, % at 57.5 µM; in the data active = activity change below about -50%; inconclusive = mostly about -30% to -49%
#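 THP-1 cells pretreated 1 hr with compounds (up to 57.5 uM final), then stimulated with LPS (250 ng/mL final) plus ATP (1.25 mM final); secreted IL-1B measured by AlphaLISA after 16 hr, decreased signal indicating inhibition.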
# DT40 TDP1 CPT – qHTS for Inhibitors of human tyrosyl-DNA phosphodiesterase 1 (TDP1): qHTS in cells in presence of CPT. chicken DT40 Tdp1-/-;hTDP1 cells + 20 nM CPT, ATP luminescence, 48 h. Potency, µM (top dose mostly 46.2 µM), inactives show top-dose activity change, negative = growth inhibition, most hits filed as inhibitors. 420,000 compounds, 12% hits; also: potency is read from the fitted curve at half-maximal effect; nearly all actives have a fitted effect of over 55% in size
#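 Cell growth measured by CellTiter-Glo luminescence after a minimum 48 h, 37 C compound exposure with 20 nM CPT in Tdp1-knockout DT40 cells stably expressing hTDP1, seeded 400/well; qHTS titration format.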
# HT1080-NT tox – qHTS for induction of synthetic lethality in tumor cells producing 2HG: qHTS for the HT-1080-NT fibrosarcoma cell line; AID 686970, 2013; Potency, µM (doses to about 46.1 µM), inactives show top-dose activity, negative = less viability, most hits filed as cytotoxic; 360,000 compounds, 1.6% hits; HT-1080-NT fibrosarcoma viability, CellTiter-Glo ATP luminescence, 48 h;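 also: NT is the 2HG producing partner of a matched IDH1 knockdown line; potency is read from the fitted curve at half-maximal effect; 0% = DMSO-treated cells and -100% = media-only wells without cells; nearly all actives have a fitted effect of over 55% in size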
#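 HT-1080-NT; 750 cells/well; 5% FBS RPMI; 48 h compound, 37 degrees C; CellTiter-Glo luminescence; curve fitting and curve-class assignment.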
# DT40 TDP1 no CPT – qHTS for Inhibitors of human tyrosyl-DNA phosphodiesterase 1 (TDP1): qHTS in cells in absence of CPT. Potency, µM (titrated, usually from 46.2 µM), for the others: at the highest dose activity change, negative = growth inhibition, usual class: inhibitors. DT40 Tdp1-/- hTDP1 cells, no CPT, ATP luminescence, 48 h. 420,000 compounds, 15% hits. AID 686978, 2013; also: potency is read from the fitted curve at half-maximal effect; nearly all actives have a fitted effect of over 55% in size
#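 Chicken DT40 Tdp1-/- cells stably complemented with human TDP1 were seeded at 400 cells/well with DMSO in place of 20 nM camptothecin. After compound pinning, cells grew at least 48 hr at 37 °C; viability read by CellTiter-Glo luminescence.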
# The depositor's hits bear a star; ? = inconclusive; . = no result given; [ ] = dose if it differs, or a comment. Hits are enriched below; roughly 19% of the tested compounds scored in any of these assays. Unless noted, calls follow the shape of the dose curve; as a rule, active = well fitted curve in the direction sought with a large enough effect; inconclusive = small, poorly fitted or top-dose-only effect, or another doubt; inactive = no such curve, though single readings can be large; an effect the other way counts as inactive or inconclusive. Unless noted, % is scaled to controls: 0 for no effect and ±100 for the full control effect.
SMILES,HT1080 IDH1KD tx,uPA generation,IL-1B inflam inh,DT40 TDP1 CPT,HT1080-NT tox,DT40 TDP1 no CPT
CC(C)C[C@@H](CO)N1CCN(Cc2ccc([N+](=O)[O-])cc2)CCC1=O,7.9%,6.7%,2.8,?,12.3%,?
CCOc1cc(C(=O)Nc2ccc3c4c(cccc24)C(=O)N3CC)cc(OCC)c1OCC,-25.4%,.,-18.9,?,-28.8%,23.1µM*
Cc1ccc(S(=O)(=O)Cc2ccccc2Cl)cc1,?,-12.7%,12.5,?,-24.8%,20.6µM*
CCSc1nnc(NC(=O)c2csc3c2CCC(C)C3)s1 (configuration not stated),3.6%,.,32.0,18.4µM*,8.1%,?
CN1c2ccsc2C(O)=C(C(=S)Nc2ccccc2)S1(=O)=O,11.2%,1.3%,52.0,14.6µM*,15.9%,23.1µM*
COc1cc2c(cc1OC)C(c1ccccc1OC(C)C)CC(=O)N2 (configuration not stated),23.8%,2.8%,60.1,?,5.9%,14.6µM*
Oc1ccc(/C=N/N2CCN(C3c4ccccc4-c4ccccc43)CC2)cc1,-8.2%,-0.9%,-64.1*,-11.3%,-10.2%,-19.4%
COc1ccc(C(=O)c2oc3ccccc3c2NC(C)=O)cc1,-23.0%,-3.5%,-12.0,?,-7.1%,?
C=CCn1c(SCc2ccc(F)cc2)nc2c1c(=O)[nH]c(=O)n2C,-0.8%,?,16.6,?,-7.2%,?
CSc1nc2ccccc2c(=O)n1C1CCOC(C)(C)C1 (configuration not stated),-1.8%,4.4%,-2.4,-14.5%,2.1%,-15.1%
COc1ccc(CC(N)c2csc(NC(=O)NCCc3ccc(OC)c(OC)c3)n2)cc1 (configuration not stated),?,.,?,18.4µM*,?,?
COC(=O)C1C(c2ccc(OC)cc2)C(C(=O)OC)S(=O)(=O)C(CCN2CCCCC2)S1(=O)=O (configuration not stated),5.9%,4.3%,10.8,0.0%,-0.5%,4.3%
CCOCCCNc1ncnc2onc(C)c12,.,.,.,-18.2%,.,?
O=C(NNC(=O)c1ccc(SCC2CCCO2)c([N+](=O)[O-])c1)c1ccc(F)cc1 (configuration not stated),6.2%,.,-6.6,?,7.6%,20µM*
COc1ccc(C(=O)CNc2ccccc2CO)cc1,-11.5%,-4.3%,20.5,14.4%,-4.1%,-2.6%
Cc1cccc(N2CCN(C(=O)c3cc(S(=O)(=O)N4CCOCC4)cn3C)CC2C)c1 (configuration not stated),7.8%,-4.0%,0.4,?,-0.6%,-26.2%
CCOC(=O)[C@]12CCC=C1N(CCC1=CCCCC1)C(=O)[C@H](CC(=O)N1CCN(C(=O)c3ccco3)CC1)C2,10.5%,.,-3.0,?,16.9%,?
CCC(C)(C)n1nnnc1CN1CCC(NC(=O)c2ccc(Br)cc2)CC1,1.0%,0.7%,-7.7,?,2.4%,20.6µM*
CC(C)(C)NC(=O)C(c1cc2ccccc2o1)n1c(=O)c(-c2ccco2)nc2ccccc21 (configuration not stated),6.6%,.,-3.4,?,7.8%,?
COc1cc(C(=O)N2c3ccccc3CCC2C)cc(OC)c1OC (configuration not stated),?,6.2%,6.7,18.4µM*,4.9%,9.2µM*
COCc1nnc(SCC(=O)NCc2ccccc2)n1-c1ccccc1,10.5%,1.9%,-6.0,-1.1%,17.1%,2.0%
C=CCNC(=O)N1CCC(n2nccc2NC(=O)CCCc2ccccc2)CC1,2.2%,-13.6%,-1.9,-1.9%,-2.0%,23.2%
COc1cccc(N2CC(NC(=O)c3cccc(OC)c3OC)CC2=O)c1 (configuration not stated),.,.,.,2.1%,.,-4.1%
CC(C)C(=O)NC(c1ccco1)c1ccc2cccnc2c1O (configuration not stated),?,-13.2%,120.6,3.26µM*,4.11µM*,4.61µM*
CC(NC(=O)CCCn1c(=O)c2cccn2c2cccnc21)c1ccccc1 (configuration not stated),.,.,.,-1.6%,.,-8.2%
SMILES,HT1080 IDH1KD tx,uPA generation,IL-1B inflam inh,DT40 TDP1 CPT,HT1080-NT tox,DT40 TDP1 no CPT
Cc1cc(=O)oc2cc(OC(C)C(=O)NC3(C#N)CCCCC3)ccc12 (configuration not stated),7.1%,8.0%,-14.7,5.7%,10.9%,-1.0%
Cc1ccc(CN2COc3c(Cl)cc4c(-c5ccccc5)cc(=O)oc4c3C2)cc1,.,.,.,-22.5%,.,-20.2%
CCC(c1nnnn1Cc1ccccc1)N1CCN(C/C=C/c2ccccc2)CC1 (configuration not stated),?,.,-7.9,?,-29.3%,14.6µM*
COc1ccc(S(=O)(=O)N2CCc3ccccc32)cc1OC,-2.9%,-4.6%,?,-3.0%,1.7%,-21.0%
NC(=O)CC(NC(=O)Cc1cccc2ccccc12)c1ccc(N2CCC(Cc3ccccc3)CC2)c([N+](=O)[O-])c1 (configuration not stated),-16.1%,74.2%,-0.2,-29.0%,-1.7%,?
Cc1cc(NC(=O)CSC2=Nc3ccccc3C3=NC(Cc4ccccc4)C(=O)N23)n[nH]1 (configuration not stated),13.4%,3.3%,-19.0,-11.3%,1.0%,-20.7%
COC(=O)c1sc(N)c(C(=O)OC)c1CSc1nc2sc3c(c2c(=O)n1C)CCC3,4.1%,1.4%,27.2,?,9.5%,25.9µM*
CC1CN(C(=O)/C=C/c2ccc([N+](=O)[O-])s2)CC(C)O1 (configuration not stated),?,-17.9%,-23.1,?,?,14.6µM*
COc1ccc(CC(=O)NC2CCN(Cc3nnnn3C(C)(C)C)CC2)cc1OC,1.2%,1.6%,0.0,-4.7%,0.6%,-2.5%
O=C(Nc1nc2c(F)cc(F)cc2s1)c1ccc(S(=O)(=O)N2CCc3ccccc32)cc1,.,.,.,25.9µM*,.,?
COC(=O)C1=C(C)N(Cc2ccc(OC)cc2)C(=O)/C1=C\c1ccco1,-17.6%,0.3%,18.8,25.9µM*,-12.1%,16.4µM*
Cc1cccc(NC(=O)c2cc3c(=O)n(Cc4cccnc4)ccc3nc2C)c1,.,.,.,-21.7%,.,?
O=C(c1ccc2c(c1)N(Cc1ccc(Cl)cc1)C(=O)c1ccccc1S2(=O)=O)N1CCCC1,.,.,.,20.6µM*,.,25.9µM*
CCOc1ccc(C(=O)N2CCc3cc(OC)c(OC)cc3C2)cc1OCC,?,-0.1%,-3.3,?,-10.0%,29.1µM*

# Screening results deposited in PubChem by National Center for Advancing Translational Sciences (NCATS).
